Experimental data reported in PubChem BioAssay (Tox21).
Several values for one entry are separate records, joined by “and”; a condition that tells them apart may be missing. Identical values can stand only once. Results filed as inconclusive are left out. A call without a number means that no potency is given here. Activity calls are given as the source filed them. Unless noted, calls follow the shape of the dose curve; as a rule, active = well fitted curve in the direction sought with a large enough effect in the repeat runs; inconclusive = weak or mixed curves; inactive = no such curve, though single readings can be large; an effect the other way counts as inactive or inconclusive.

Experiments:
[1] = qHTS assay for small molecule disruptors of the mitochondrial membrane potential (AID 720635); also: potency is read from the fitted curve at half-maximal effect
Summary of the method: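 HepG2 cells exposed to compound 1 hr at 37C, then Mito-MPS dye 30 min. Ratio read of aggregate (540/590 nm) versus monomer (490/535 nm) fluorescence.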

[2] = qHTS assay to test for compound auto fluorescence at 590 nm (red) in HepG2 cells (AID 720674)
Summary of the method: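 HepG2 cells, 2,000 per well in MEM with 10% FBS, attached overnight at 37 C, then got 23 nL compound or DMSO. After 1 hr at 37 C, 5% CO2, red fluorescence was read at 540/590 nm against Rose Bengal sodium as reference.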

[3] = qHTS assay to test for compound auto fluorescence at 535 nm (green) in HepG2 cells (AID 720675)
[4] = qHTS assay to test for compound auto fluorescence at 460 nm (blue) in HEK293 cells (AID 720678)
Summary of the method: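 HEK293 cells (2,000 per well, medium with 10% dialyzed FBS) attached for 4-5 hr at 37C, then received compound and stood overnight at 37C, 5% CO2. Blue fluorescence was read at Ex/Em 405/460 nm and expressed relative to triamterene.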

[5] = qHTS assay to test for compound auto fluorescence at 590 nm (red) in HEK293 cells (AID 720679)
Summary of the method: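 HEK293 cells (2,000/well, medium with 10% dialyzed FBS) attached for 4-5 hr at 37C, received 23 nL compound and were incubated overnight at 37C, 5% CO2. Red fluorescence was then read at 540/590nm Ex/Em, referenced to Rose Bengal sodium.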

[6] = qHTS assay to test for compound auto fluorescence at 535 nm (green) in HEK293 cells (AID 720680)
[7] = qHTS assay to test for compound auto fluorescence at 460 nm (blue) in HEK293 cell free culture (AID 720681)
Summary of the method: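 Compounds were added to cell-free DMEM with 10% FBS and fluorescence read directly. The blue channel used 405 nm excitation and 460 nm emission, with triamterene as the reference fluorophore.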

[8] = qHTS assay to test for compound auto fluorescence at 535 nm (green) in HEK293 cell free culture (AID 720682)
Summary of the method: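 Steps: dispense DMEM/10% FBS into empty wells; pin in compound or DMSO; measure fluorescence at 485/535 nm. Values are fluorescein equivalents.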

[9] = qHTS assay to test for compound auto fluorescence at 590 nm (red) in HEK293 cell free culture (AID 720683)
Summary of the method: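 Cell-free wells of DMEM with 10% FBS received compound, and intrinsic fluorescence was read at excitation/emission 540/590 nm. Values expressed as equivalence to Rose Bengal sodium.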

[10] = qHTS assay to test for compound auto fluorescence at 590 nm (red) in HepG2 cell free culture (AID 720684)
Summary of the method: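 Rose Bengal sodium served as the reference for red signal. Test compounds were dispensed into serum-containing MEM (10% FBS) without cells, and plates were read at 540/590 nm.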

[11] = qHTS assay to test for compound auto fluorescence at 460 nm (blue) in HepG2 cell free culture (AID 720685)
Summary of the method: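 Cell-free plates of MEM plus 10% FBS received 23 nL compound or DMSO vehicle; blue-channel (405/460 nm) intensity scored against triamterene as reference fluorophore.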

[12] = qHTS assay to test for compound auto fluorescence at 535 nm (green) in HepG2 cell free culture (AID 720686)
[13] = qHTS assay to test for compound auto fluorescence at 460 nm (blue) in HepG2 cells (AID 720687)
Summary of the method: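 HepG2 cells in MEM with 10% FBS, attached overnight at 37 C, were exposed to compound or DMSO for 1 hr at 37 C, 5% CO2. Blue fluorescence was read at 405/460 nm, with triamterene as reference fluorophore.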

[14] = qHTS assay for small molecules that induce genotoxicity in human embryonic kidney cells expressing luciferase-tagged ATAD5 (AID 651632); also: nearly all actives have a fitted effect of over 15% in size
Summary of the method: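 Test compounds were delivered by pin tool onto HEK293T reporter cells (2,000/well) expressing ATAD5 fused to luciferase. After 16 hr at 37C, 5% CO2, Amplite was added for 30 min at room temperature and luminescence was measured.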

[15] = qHTS assay for small molecule agonists of the p53 signaling pathway - cell viability (AID 651633; calls by dose curve; also: potency is read from the fitted curve at half-maximal effect; nearly all actives have a fitted effect of over 30% in size)
Summary of the method: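 p53RE-bla cells were treated with compound for 16 hours at 37 C. Cytotoxicity was then measured as CellTiter-Glo luminescence after 30 min at room temperature.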

[16] = qHTS assay for small molecule disruptors of the mitochondrial membrane potential - cell viability (AID 720634; calls by dose curve; also: nearly all actives have a fitted effect of over 20% in size; also: potency is read from the fitted curve at half-maximal effect)
Summary of the method: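 Same-well counter-screen: following the MMP dye addition, CellTiter-Glo was added to 1 hr compound-treated HepG2 cells and luminescence read after 30 min at room temperature.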

[17] = target: Glucocorticoid receptor (Homo sapiens) (UniProt P04150); assay: qHTS assay to identify small molecule agonists of the glucocorticoid receptor (GR) signaling pathway (AID 720691; active = well fitted activation curve with a large enough effect in the signal ratio in the repeat runs, not every such curve was filed as active; the % refers to the signal ratio); settings: GR-bla HeLa, beta-lactamase reporter ratio, 18 h; activation: at 62.4 µM (top of the series)
Summary of the method: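 A HeLa cervical cancer line expressing GR and a glucocorticoid response element-driven beta-lactamase gene is treated with compounds for 18 h; LiveBLAzer B/G FRET substrate is then applied and fluorescence read.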

[18] = qHTS assay for small molecules that induce genotoxicity in human embryonic kidney cells expressing luciferase-tagged ATAD5 - cell viability (AID 651634; calls by dose curve; also: nearly all actives have a fitted effect of over 25% in size)
Summary of the method: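 Quantitative high-throughput format. HEK293T cells expressing ATAD5 fused to luciferase were plated at 2,000 cells/well and treated 15.5 hr with compound versus DMSO. Viability was determined by fluorescent live-cell protease substrate, 30 min at 37C.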

[19] = target: Glucocorticoid receptor (Homo sapiens) (UniProt P04150); assay: qHTS assay to identify small molecule antagonists of the glucocorticoid receptor (GR) signaling pathway (AID 720692; active = well fitted inhibition curve with a large enough effect in the signal ratio in the repeat runs, not every such curve was filed as active; the % refers to the signal ratio)
Summary of the method: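 GRE-bla HeLa line, dex-stimulated (5 nM final). Compound exposure 18 h, 37 C. Beta-lactamase FRET read after 2 h RT substrate.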

Sequence of Glucocorticoid receptor (Homo sapiens) (P04150 whole entry, looked up): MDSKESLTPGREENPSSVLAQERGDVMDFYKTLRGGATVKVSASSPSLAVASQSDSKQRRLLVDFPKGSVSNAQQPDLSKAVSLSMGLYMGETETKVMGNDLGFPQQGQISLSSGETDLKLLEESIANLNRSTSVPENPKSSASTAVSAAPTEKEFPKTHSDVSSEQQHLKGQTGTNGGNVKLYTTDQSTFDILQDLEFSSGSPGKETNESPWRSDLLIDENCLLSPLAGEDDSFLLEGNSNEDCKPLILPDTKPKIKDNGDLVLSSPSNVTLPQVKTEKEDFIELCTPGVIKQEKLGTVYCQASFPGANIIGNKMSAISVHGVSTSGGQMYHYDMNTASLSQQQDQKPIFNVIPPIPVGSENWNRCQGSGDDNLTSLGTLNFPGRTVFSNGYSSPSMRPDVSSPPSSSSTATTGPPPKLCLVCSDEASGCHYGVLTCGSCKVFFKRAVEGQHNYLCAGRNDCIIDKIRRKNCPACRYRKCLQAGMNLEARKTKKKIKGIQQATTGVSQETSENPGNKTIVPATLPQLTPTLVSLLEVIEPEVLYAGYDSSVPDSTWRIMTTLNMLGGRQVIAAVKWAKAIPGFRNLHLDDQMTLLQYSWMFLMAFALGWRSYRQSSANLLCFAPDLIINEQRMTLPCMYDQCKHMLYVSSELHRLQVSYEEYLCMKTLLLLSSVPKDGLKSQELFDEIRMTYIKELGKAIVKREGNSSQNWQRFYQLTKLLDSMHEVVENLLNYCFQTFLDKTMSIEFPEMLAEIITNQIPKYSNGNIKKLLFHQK

SMILES | Potency [1] | outcome [2] | Potency [3] | Potency [4] | outcome [5] | outcome [6] | Potency [7] | outcome [8] | outcome [9] | outcome [10] | Potency [11] | Potency [12] | Potency [13] | Potency [14] | Potency [15] | Potency [16] | Potency [17] | Potency [18] | Potency [19]
Nc1ccc(N)c([N+](=O)[O-])c1 | 1.09 µM (active) | inactive | inactive | inactive | inactive | inactive | inactive | inactive | inactive | inactive | inactive | inactive | inactive |  |  |  |  |  | 
O=C(Nc1ccccc1)c1cc(Cl)ccc1O | 0.386 µM (active) | inactive | inactive | inactive | inactive | inactive | inactive | inactive | inactive | inactive | inactive | inactive | inactive | inactive | 17.2 µM (active) | 1930 nM (active) | inactive |  | 
O=C(CCN1CCC(c2ccccc2)C1)c1ccc2c(c1)OCCO2 (stereo not given) | inactive | inactive | inactive | inactive | inactive | inactive | inactive | inactive | inactive | inactive | inactive | inactive | inactive | inactive |  | inactive | inactive | inactive | 
CCCCCCCCCCCCCCCCCCNC(=O)OC1CCN(C(=O)OC[C@H](COC(=O)N(Cc2cccc[n+]2CC)C(=O)c2ccccc2OC)OC)CC1 |  | inactive | inactive | inactive | inactive | inactive | inactive | inactive | inactive | inactive | inactive | inactive | inactive | inactive | 26.6 µM (active) |  |  |  | 
C=C1C(CCl)(CCl)C2(Cl)C(Cl)C(Cl)C1(Cl)C2(Cl)Cl (stereo not given) | 3.76 µM (active) and 4.28 µM (active) | inactive | inactive | inactive | inactive | inactive | inactive | inactive | inactive | inactive | inactive | inactive | inactive | inactive | 10.6 µM (active) and 60.4 µM (active) | inactive |  |  | 
C=CCc1cc(S(=O)(=O)c2ccc(O)c(CC=C)c2)ccc1O |  | inactive | inactive | inactive | inactive | inactive | inactive | inactive | inactive | inactive | inactive | inactive | inactive | inactive |  | inactive | inactive | inactive | 
C=CC(N)CCC(=O)O (stereo not given) |  | inactive | inactive | inactive | inactive | inactive | inactive | inactive | inactive | inactive | inactive | inactive | inactive | inactive |  | inactive | inactive | inactive | inactive
